Assay results: PubChem BioAssay
Activity calls are given as the source filed them. Unless noted, how the calls were made is not given here.

Columns and labels:
[1] = compound effects on lung adenocarcinoma cell viability – A549, calcein-AM fluorescence, 48 h, basal, profiling panel (AID 1162); details: higher = more signal; further: test concentration not given here
[2] = compound effects on differentiated 3T3-L1 adipocyte viability – cell-based, 3T3-L1 adipocytes, calcein-AM fluorescence, 48 h, basal, profiling panel (AID 1163); details: 3T3-L1 adipocytes viability, higher = more signal; further: test concentration not given here
[3] = compound effects on hepatocellular carcinoma cell viability – HepG2, calcein-AM fluorescence, 48 h, basal, profiling panel (AID 1164); details: higher = more signal; further: test concentration not given here
[4] = compound effects on multiple myeloma cell viability – MM1S, calcein-AM fluorescence, 48 h, basal, profiling panel (AID 1165); details: higher = more signal;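 further: viability of MM1S multiple myeloma cells under basal unstimulated conditions; test concentration not given here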
[5] = calcein-AM signal in unstimulated myeloma cells – cell-based, calcein-AM fluorescence, 48 h, PK04 Diversity Set, profiling panel (AID 1166); details: RPMI8226 myeloma viability, higher = more signal;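 further: cells grown under basal conditions without added stimulus; test concentration not given here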
[6] = JC-1 mitochondrial signal, unstimulated HepG2 cells – cell-based, JC-1 fluorescence, 24 h, 100 nL compound, profiling panel (AID 1167); details: HepG2 mitochondrial potential, higher = more signal; further: test concentration not given here
[7] = JC-1 mitochondrial signal, unstimulated adipocytes – cell-based, JC-1 fluorescence, 3T3-L1 adipocytes, 24 h, 100 nL compound, profiling panel (AID 1168); details: JC-1 mitochondrial fluorescence, higher = more signal, called active from +8 up or from −8 down; further: test concentration not given here
[8] = JC-1 mitochondrial signal, unstimulated myeloma cells – cell-based, JC-1 fluorescence, RPMI8226, 24 h, 100 nL compound, profiling panel (AID 1169); details: JC-1 mitochondrial potential fluorescence, higher = more signal; further: test concentration not given here
[9] = JC-1 mitochondrial signal, unstimulated MM1S myeloma – cell-based, JC-1 fluorescence, 24 h, 100 nL compound, profiling panel (AID 1170); details: MM1S mitochondrial potential, higher = more signal; further: test concentration not given here
[10] = resazurin metabolic signal in A549 cells – cell-based, resazurin fluorescence, 24 h, PK04 Diversity Set, profiling panel (AID 1171); details: A549 viability, higher = more signal, called active from +8 up or from −8 down; further: test concentration not given here
[11] = resazurin metabolic signal in HepG2 cells – cell-based, resazurin fluorescence, 24 h, PK04 Diversity Set, profiling panel (AID 1172); details: HepG2 viability, higher = more signal; further: test concentration not given here
[12] = budding yeast growth changes without added modifier – OD600, strain BY4716, 24 h, basal condition, primary screen (AID 1173); details: S. cerevisiae BY4716 growth, OD600, 24 h; higher = more signal, called active from +8 up or from −8 down
[13] = viability profiling in MM1S myeloma cells – cell-based, resazurin fluorescence, basal, 24 h, PK04 Diversity Set, profiling panel (AID 1174); details: higher = more signal, called active from +8 up or from −8 down; further: test concentration not given here
[14] = biological target: Dihydroorotate dehydrogenase (quinone), mitochondrial (Plasmodium falciparum (isolate 3D7)) (UniProt Q08210); assay: inhibition of P. falciparum DHODH – biochemical, C-terminal His tag, absorbance 600 nm, primary screen (AID 1175); details: PfDHODH enzyme, DCIP absorbance 600 nm; higher = more signal, called active from +8 up or from −8 down;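 further: recombinant parasite enzyme with a five histidine tag at its C terminus; test concentration not given here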
Chain of Dihydroorotate dehydrogenase (quinone), mitochondrial (Plasmodium falciparum (isolate 3D7)) (Q08210 whole entry, looked up): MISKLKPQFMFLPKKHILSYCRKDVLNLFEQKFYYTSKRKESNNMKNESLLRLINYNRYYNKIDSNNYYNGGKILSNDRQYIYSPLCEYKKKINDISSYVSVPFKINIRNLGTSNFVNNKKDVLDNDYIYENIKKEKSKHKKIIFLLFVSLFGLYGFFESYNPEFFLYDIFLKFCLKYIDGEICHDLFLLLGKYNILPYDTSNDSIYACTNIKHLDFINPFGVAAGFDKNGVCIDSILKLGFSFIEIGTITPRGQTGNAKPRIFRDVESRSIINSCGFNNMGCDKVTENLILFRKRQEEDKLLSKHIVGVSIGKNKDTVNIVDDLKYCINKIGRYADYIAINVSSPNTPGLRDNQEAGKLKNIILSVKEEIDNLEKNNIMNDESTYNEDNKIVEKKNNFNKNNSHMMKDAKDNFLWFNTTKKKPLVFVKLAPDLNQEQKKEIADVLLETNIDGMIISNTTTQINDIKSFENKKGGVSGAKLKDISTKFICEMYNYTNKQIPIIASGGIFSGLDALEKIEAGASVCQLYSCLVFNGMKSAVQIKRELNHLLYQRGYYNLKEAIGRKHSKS

[15] = inhibition of PAO1 biofilm formation – strain PAO1, LB-PBS medium, absorbance 600 nm, primary screen (AID 1176); further: test concentration not given here; details: P. aeruginosa PAO1 growth/biofilm, A600, 12 h; higher = more signal
[16] = growth modulation of vineyard yeast isolate – strain RM11-1a, OD600, basal, 24 h, primary screen (AID 1177);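 further: cultures grown under basal conditions with no added stressor; test concentration not given here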; details: S. cerevisiae RM11-1a growth, OD600, 24 h; higher = more signal, called active from +8 up or from −8 down
[17] = growth of efflux-deficient E. coli DRC39 – strain DRC39, OD650, 24 h, E. coli filamentation inducers, primary screen (AID 1178);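 further: growth measured as culture turbidity by optical density at 650 nm; test concentration not given here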; details: E. coli DRC39 acrAB, higher = more signal, called active from +8 up or from −8 down
[18] = growth of efflux-deficient E. coli DRC39 – strain DRC39, OD650, 48 h, E. coli filamentation inducers, primary screen (AID 1179);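 further: screen aims at cell division blockers that make cells filament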; details: E. coli DRC39 delta-acrAB growth, higher = more signal, called active from +8 up or from −8 down
[19] = viability profiling in RPMI8226 myeloma cells – cell-based, resazurin fluorescence, basal, 24 h, PK04 Diversity Set, profiling panel (AID 1180); details: higher = more signal;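 further: RPMI8826 multiple myeloma cell line at 5000 cells per well; test concentration not given here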
[20] = biological target: E3 ubiquitin-protein ligase XIAP (Homo sapiens) (UniProt P98170); assay: small molecules binding XIAP protein – biophysical, small-molecule microarray, fluorescence 635 nm, primary screen (AID 1181); details: higher = more signal;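 further: score merges 667 nm emission and signal to noise over triplicate slides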
Chain of E3 ubiquitin-protein ligase XIAP (Homo sapiens) (P98170 whole entry, looked up): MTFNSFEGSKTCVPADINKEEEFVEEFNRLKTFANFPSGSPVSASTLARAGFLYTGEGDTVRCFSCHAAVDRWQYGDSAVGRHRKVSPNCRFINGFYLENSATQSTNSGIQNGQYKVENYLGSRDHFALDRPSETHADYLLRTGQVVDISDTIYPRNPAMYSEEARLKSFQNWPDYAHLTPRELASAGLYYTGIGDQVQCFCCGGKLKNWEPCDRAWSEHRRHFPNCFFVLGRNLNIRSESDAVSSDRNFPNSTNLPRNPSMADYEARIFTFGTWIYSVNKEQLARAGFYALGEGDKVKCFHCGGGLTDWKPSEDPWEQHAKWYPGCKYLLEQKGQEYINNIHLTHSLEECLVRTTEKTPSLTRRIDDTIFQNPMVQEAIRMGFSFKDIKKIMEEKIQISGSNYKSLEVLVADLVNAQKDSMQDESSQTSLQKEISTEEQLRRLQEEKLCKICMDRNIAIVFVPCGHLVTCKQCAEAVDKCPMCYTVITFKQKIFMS

Compound	z-score [1]	z-score [2]	z-score [3]	z-score [4]	z-score [5]	z-score [6]	z-score [7]	z-score [8]	z-score [9]	z-score [10]	z-score [11]	z-score [12]	z-score [13]	composite z-score [14]	z-score [15]	z-score [16]	z-score [17]	z-score [18]	z-score [19]	composite z-score [20]
CC(CCN1CCCc2nc(C)c(C)cc21)=NOC(C)CN1CCCCc2nc(C)c(C)cc21 (stereo not given)	-0.37	-0.219	-0.508	-0.675	-0.388	1.83	-1.86 (inactive)	0.264	0.547	-0.0774 (inactive)	-0.0007	1.38 (inactive)	-0.221 (inactive)	0.131 (inactive)	1.3 (inactive)	1.02 (inactive)	0.315 (inactive)	-0.554 (inactive)	0.347	0.593
COC(=O)CC=C[C@@H](C)[C@@H](C=NO[C@H](C)c1cn([C@@H]2COC[C@H]2O)nn1)NS(=O)(=O)c1ccc(C)cc1	0.802	-0.628	1.16	0.111	0.188	-0.156	0.766 (inactive)	0.556	-1.25	-1.14 (inactive)	-1.37	-0.335 (inactive)	-1.34 (inactive)	-0.753 (inactive)	0.301 (inactive)	0.278 (inactive)	0.524 (inactive)	1.29 (inactive)	-0.687	-0.267
CO[C@H]1COC(=O)[C@@H](Cc2ccccc2)NC(=O)[C@@H](C)COC(=O)CCC[C@@H]1C	0.704	0.0955	0.577	-0.267	-0.283	-0.212	0.00303 (inactive)	-0.161	-1.23	0.6 (inactive)	0.464	-0.916 (inactive)	1.18 (inactive)	-1.7 (inactive)	-1.24 (inactive)	-0.726 (inactive)	0.285 (inactive)	1.39 (inactive)	0.759	-0.0918
COC(=O)[C@H](C)NC(=O)CCC1CC(OC(=O)NCc2ccc3c(c2)OCO3)CC2(CCCC(COC(=O)NCCc3ccccc3OC)O2)O1 (stereo not given in full)	-0.949	-0.976	-2.36	-3.53	-1.56	-1.34	0.354 (inactive)	-0.241	-0.735	0.389 (inactive)	-0.134	-0.148 (inactive)	-0.344 (inactive)	-1.07 (inactive)	0.238 (inactive)	0.0525 (inactive)	0.775 (inactive)	0.451 (inactive)	-0.229	-0.252
C[n+]1ccc(-c2ccc(CO)cc2)cc1	-1.45	-0.84	-0.0981	-0.31	-0.196	-1.04	-0.872 (inactive)	-0.634	0.236	-0.939 (inactive)	-0.557	0.11 (inactive)	-0.404 (inactive)	-10 (active)	-0.407 (inactive)	-0.142 (inactive)	0.207 (inactive)	-0.0742 (inactive)	-0.674	0.433
